According to PubChem BioAssay (Tox21):
Records with an inconclusive call do not appear. The source made the active and inactive calls. Unless noted, calls follow the shape of the dose curve; as a rule, active = well fitted cell-killing curve with a large enough effect in the repeat runs; inconclusive = weak or mixed curves, or effect the other way; inactive = flat fitted curve, though single readings scatter.

System: not listed separately
Assay: qHTS assay to identify small molecule that activate the aryl hydrocarbon receptor (AhR) signaling pathway - cell viability counter screen (AID 743086); also: nearly all actives have a fitted effect of over 45% in size; also: potency is read from the fitted curve at half-maximal effect;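 as to viability change, negative = cytotoxic: HepG2 liver cells carrying the AhR DRE luciferase reporter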
Conditions: HepG2-AhR-luc viability, CellTiter-Fluor, 24 h; series mostly up to 70.3 µM; viability change, negative = cytotoxic: at the top concentration
How it was run: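 Cytotoxicity counter screen: CellTiter-Fluor signal (30 min, 37 C) in 4000 HepG2 cells/well carrying the DRE-luciferase reporter, following 24 h compound exposure at 37 C.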
% is scaled to controls: 0 for no effect and ±100 for the full control effect.

| SMILES | viability change, negative = cytotoxic | Potency |
| --- | --- | --- |
| CCCC(=O)OC(=O)CCC | -1.19% [at 95 µM] (inactive) |  |
| Nc1ccc(F)cc1 | 3.95% [at 95 µM] (inactive) |  |
| CC(C)CC(O)CC(C)C | 5.46% (inactive) |  |
| COC(=O)CC(C(C)=O)C(=O)OC (stereo unspecified) | -0.671% (inactive) |  |
| O=C(O)CCS | -0.252% [at 95 µM] (inactive) |  |
| N[C@@H](Cc1cc(I)c(O)c(I)c1)C(=O)O | -14.1% (inactive) |  |
| CC(CO)(CO)C(=O)O | 4.3% [at 95 µM] (inactive) |  |
| COC(C)(C)OC | -0.294% (inactive) |  |
| C[C@@H]1[C@H](O)[C@@H](C)/C=C/C=C\C=C\C=C\C=C\C=C\C=C\[C@H](O[C@@H]2O[C@H](C)[C@@H](O)[C@H](N)[C@@H]2O)C[C@@H]2O[C@](O)(C[C@@H](O)C[C@@H](O)[C@H](O)CC[C@@H](O)C[C@@H](O)CC(=O)O[C@H]1C)C[C@H](O)[C@H]2C(=O)O (stereo in doubt) |  | inactive |
| CCCCCCCCCCCCCOS(=O)(=O)O | 0.919% (inactive) |  |
| CC(C)(C)NCC(O)COc1cccc2c1C[C@H](O)[C@H](O)C2 (stereo partly specified) | 16.9% [at 32.5 µM] (inactive) |  |
| CC1CCc2nccnc21 (stereo unspecified) | 0.0882% (inactive) |  |
| COc1ccc(CCN(C)CCCN2CCc3cc(OC)c(OC)cc3CC2=O)cc1OC | -21.4% (inactive) |  |
| COc1cc(NS(=O)(=O)c2ccc(N)cc2)nc(C)n1 | 14.4% (inactive) |  |
| CC(C)C(O)C(C)(C)CO (stereo unspecified) | 2.16% [at 95 µM] (inactive) |  |
| COc1ccc(-c2cc(C(F)F)nn2-c2ccc(S(N)(=O)=O)cc2)cc1F | 13.1% (inactive) |  |
| [Cl][Nd]([Cl])[Cl] | 4.06% (inactive) |  |
| CC(C)OC(=O)c1ccccc1C(=O)OC(C)C | 6.55% (inactive) |  |
| CCCCCCC(O)CCOC(C)=O (stereo unspecified) | 12.8% [at 260 µM] (inactive) |  |

| SMILES | viability change, negative = cytotoxic | Potency |
| --- | --- | --- |
| CCN(Cc1cccc(S(=O)(=O)O)c1)c1ccc(C(=C2C=CC(=[N+](CC)Cc3cccc(S(=O)(=O)O)c3)C=C2)c2ccccc2S(=O)(=O)[O-])cc1 |  | 27.4 µM (active) |
| Cc1cccc2sc(N)nc12 | 23.4% [at 95 µM] (inactive) |  |
| CCO[Si](C)(CCCOCC1CO1)OCC (stereo unspecified) | 2.13% (inactive) |  |
| Cc1ccc2c(c1)CCCN2 | -1.79% (inactive) |  |
| CC[C@H]1OC(=O)[C@H](C)[C@@H](O[C@H]2C[C@@](C)(OC)[C@@H](O)[C@H](C)O2)[C@H](C)[C@@H](O[C@@H]2O[C@H](C)C[C@H](N(C)C)[C@H]2O)[C@](C)(O)C[C@@H](C)/C(=N\OCOCCOC)[C@H](C)[C@@H](O)[C@]1(C)O |  | inactive |
| Cc1c[nH]c2ccccc12 | -8.88% (inactive) |  |
| CCCCCCCCCCCCCOC(=O)CCSCCC(=O)OCCCCCCCCCCCCC | 2.35% [at 32.5 µM] (inactive) |  |
| Cc1cc(CCC(=O)OCCOCCOCCOC(=O)CCc2cc(C)c(O)c(C(C)(C)C)c2)cc(C(C)(C)C)c1O | 5.38% (inactive) |  |
| COC(CC(C)CCCC(C)(C)O)OC (stereo unspecified) | 13.4% (inactive) |  |
| CCSC(=O)N(CC)CC | -12.8% (inactive) |  |
| O=C(O)/C=C/c1ccc(O)c(O)c1 | 6.91% [at 95 µM] (inactive) |  |
| CSSc1ccoc1C | 12.4% (inactive) |  |
| CC(=O)OCC(=O)[C@@]1(OC(C)=O)[C@@H](C)C[C@H]2[C@@H]3C[C@H](F)C4=CC(=O)C=C[C@]4(C)[C@@]3(F)[C@@H](O)C[C@@]21C | -3.05% (inactive) |  |
| COc1cc(OC)c2ccc(=O)oc2c1 | 10.8% (inactive) |  |
| NC(=O)c1ccccc1[N+](=O)[O-] | 0.255% [at 95 µM] (inactive) |  |
| C=C(C)C(=O)OCCC(F)(F)C(F)(F)C(F)(F)C(F)(F)C(F)(F)C(F)(F)F | 0.359% (inactive) |  |
| CC(C)C1CCC(C(=O)N[C@H](Cc2ccccc2)C(=O)O)CC1 (stereo partly specified) | 9.18% (inactive) |  |
| CC(=O)Oc1cccc(O)c1 | 0.418% (inactive) |  |
| CC[C@H]1OC(=O)[C@H](C)[C@@H](O[C@H]2C[C@@](C)(OC)[C@@H](O)[C@H](C)O2)[C@H](C)[C@@H](O[C@@H]2O[C@H](C)C[C@H](N(C)C)[C@H]2O)[C@](C)(O)C[C@@H](C)CN(C)[C@H](C)[C@@H](O)[C@]1(C)O |  | inactive |

Target: Peroxisome proliferator-activated receptor gamma (Homo sapiens) (UniProt P37231)
Assay: qHTS assay to identify small molecule agonists of the peroxisome proliferator-activated receptor gamma (PPARg) signaling pathway (AID 743094; active = well fitted activation curve with a large enough effect in the signal ratio in the repeat runs, not every such curve was filed as active; the % refers to the signal ratio)
Conditions: HEK293H PPARg-UAS-bla, beta-lactamase FRET ratio, 17 h; series mostly up to 57 µM; activation: at the top concentration
How it was run: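 Compounds dissolved in DMSO were added to PPARg UAS-bla HEK293H cells for 17 h at 37C, and reporter expression was quantified by fluorescence intensity after 1 h with LiveBLAzer B/G FRET substrate.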

Peroxisome proliferator-activated receptor gamma (Homo sapiens), sequence (P37231 whole entry, looked up): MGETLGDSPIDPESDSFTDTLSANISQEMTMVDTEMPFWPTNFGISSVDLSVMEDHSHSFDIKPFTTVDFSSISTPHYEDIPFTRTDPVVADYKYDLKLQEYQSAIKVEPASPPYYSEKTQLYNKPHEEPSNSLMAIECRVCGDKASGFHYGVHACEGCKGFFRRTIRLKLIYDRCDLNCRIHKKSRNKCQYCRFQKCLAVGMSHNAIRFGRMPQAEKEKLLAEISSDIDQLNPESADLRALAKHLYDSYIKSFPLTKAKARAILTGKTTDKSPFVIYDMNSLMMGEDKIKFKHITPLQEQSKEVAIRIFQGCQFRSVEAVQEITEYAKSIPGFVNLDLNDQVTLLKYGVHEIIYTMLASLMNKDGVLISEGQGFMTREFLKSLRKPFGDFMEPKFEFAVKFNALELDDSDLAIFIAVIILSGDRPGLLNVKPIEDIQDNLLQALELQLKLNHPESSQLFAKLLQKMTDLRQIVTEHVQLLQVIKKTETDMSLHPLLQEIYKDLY

| SMILES | activation | outcome |
| --- | --- | --- |
| CCCC(=O)OC(=O)CCC | 4.41% [at 78.9 µM] (inactive) |  |
| Nc1ccc(F)cc1 | -9.36% [at 78.9 µM] (inactive) |  |
| CC(C)CC(O)CC(C)C | -1.17% (inactive) |  |
| COC(=O)CC(C(C)=O)C(=O)OC (stereo unspecified) | 5.94% (inactive) |  |
| O=C(O)CCS | -0.613% [at 78.9 µM] (inactive) |  |
| N[C@@H](Cc1cc(I)c(O)c(I)c1)C(=O)O | 1.53% (inactive) |  |
| CC(CO)(CO)C(=O)O | 0.255% [at 78.9 µM] (inactive) |  |
| COC(C)(C)OC | -1.91% (inactive) |  |
| C[C@@H]1[C@H](O)[C@@H](C)/C=C/C=C\C=C\C=C\C=C\C=C\C=C\[C@H](O[C@@H]2O[C@H](C)[C@@H](O)[C@H](N)[C@@H]2O)C[C@@H]2O[C@](O)(C[C@@H](O)C[C@@H](O)[C@H](O)CC[C@@H](O)C[C@@H](O)CC(=O)O[C@H]1C)C[C@H](O)[C@H]2C(=O)O (stereo in doubt) | -6.09% (inactive) |  |
| CCCCCCCCCCCCCOS(=O)(=O)O | 5.61% (inactive) |  |
| CC(C)(C)NCC(O)COc1cccc2c1C[C@H](O)[C@H](O)C2 (stereo partly specified) | -1.66% [at 26.2 µM] (inactive) |  |
| CC1CCc2nccnc21 (stereo unspecified) | 0.047% (inactive) |  |
| COc1ccc(CCN(C)CCCN2CCc3cc(OC)c(OC)cc3CC2=O)cc1OC | 1.08% (inactive) |  |
| COc1cc(NS(=O)(=O)c2ccc(N)cc2)nc(C)n1 | -0.0745% (inactive) |  |
| CC(C)C(O)C(C)(C)CO (stereo unspecified) | 2.19% [at 78.9 µM] (inactive) |  |
| COc1ccc(-c2cc(C(F)F)nn2-c2ccc(S(N)(=O)=O)cc2)cc1F | 0.906% (inactive) |  |
| [Cl][Nd]([Cl])[Cl] | 0.297% (inactive) |  |
| CC(C)OC(=O)c1ccccc1C(=O)OC(C)C | -1.02% (inactive) |  |
| CCCCCCC(O)CCOC(C)=O (stereo unspecified) | 2.33% [at 219 µM] (inactive) |  |

| SMILES | activation | outcome |
| --- | --- | --- |
| CCN(Cc1cccc(S(=O)(=O)O)c1)c1ccc(C(=C2C=CC(=[N+](CC)Cc3cccc(S(=O)(=O)O)c3)C=C2)c2ccccc2S(=O)(=O)[O-])cc1 | -1.26% (inactive) |  |
| Cc1cccc2sc(N)nc12 | -5.02% [at 78.9 µM] (inactive) |  |
| CCO[Si](C)(CCCOCC1CO1)OCC (stereo unspecified) | 0.545% (inactive) |  |
| Cc1ccc2c(c1)CCCN2 | -5.33% (inactive) |  |
| CC[C@H]1OC(=O)[C@H](C)[C@@H](O[C@H]2C[C@@](C)(OC)[C@@H](O)[C@H](C)O2)[C@H](C)[C@@H](O[C@@H]2O[C@H](C)C[C@H](N(C)C)[C@H]2O)[C@](C)(O)C[C@@H](C)/C(=N\OCOCCOC)[C@H](C)[C@@H](O)[C@]1(C)O |  | inactive |
| Cc1c[nH]c2ccccc12 | -4.6% (inactive) |  |
| CCCCCCCCCCCCCOC(=O)CCSCCC(=O)OCCCCCCCCCCCCC | -1.76% [at 26.2 µM] (inactive) |  |
| Cc1cc(CCC(=O)OCCOCCOCCOC(=O)CCc2cc(C)c(O)c(C(C)(C)C)c2)cc(C(C)(C)C)c1O | -1.3% (inactive) |  |
| COC(CC(C)CCCC(C)(C)O)OC (stereo unspecified) | -2.68% (inactive) |  |
| CCSC(=O)N(CC)CC | 0.266% (inactive) |  |
| O=C(O)/C=C/c1ccc(O)c(O)c1 | 0.0511% [at 78.9 µM] (inactive) |  |
| CSSc1ccoc1C | -0.31% (inactive) |  |
| CC(=O)OCC(=O)[C@@]1(OC(C)=O)[C@@H](C)C[C@H]2[C@@H]3C[C@H](F)C4=CC(=O)C=C[C@]4(C)[C@@]3(F)[C@@H](O)C[C@@]21C | -4.56% (inactive) |  |
| COc1cc(OC)c2ccc(=O)oc2c1 | 4.77% (inactive) |  |
| NC(=O)c1ccccc1[N+](=O)[O-] | -4.44% [at 78.9 µM] (inactive) |  |
| C=C(C)C(=O)OCCC(F)(F)C(F)(F)C(F)(F)C(F)(F)C(F)(F)C(F)(F)F | -1.89% (inactive) |  |
| CC(C)C1CCC(C(=O)N[C@H](Cc2ccccc2)C(=O)O)CC1 (stereo partly specified) | 3.7% (inactive) |  |
| CC(=O)Oc1cccc(O)c1 | -2.44% (inactive) |  |
| CC[C@H]1OC(=O)[C@H](C)[C@@H](O[C@H]2C[C@@](C)(OC)[C@@H](O)[C@H](C)O2)[C@H](C)[C@@H](O[C@@H]2O[C@H](C)C[C@H](N(C)C)[C@H]2O)[C@](C)(O)C[C@@H](C)CN(C)[C@H](C)[C@@H](O)[C@]1(C)O |  | inactive |
